Screening data deposited in PubChem BioAssay by Center for Chemical Genomics, University of Michigan.
Dicer inh – inhibitors of Dicer pre-microRNA processing, primary screen, biochemical, cat-ELCCA, chemiluminescence. 6% of 47,000 active. cat-ELCCA pre-miR-21 Dicer processing; hits give high values. z-score at 25 µM. Endoribonuclease Dicer (Homo sapiens), Q9UPY3. AID 1347074, 2019; in the data active = z-score above about 3, passing the limit was not always enough;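 note: higher signal means more uncleaved substrate so more Dicer inhibition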
Target sequence (Q9UPY3 whole entry, looked up): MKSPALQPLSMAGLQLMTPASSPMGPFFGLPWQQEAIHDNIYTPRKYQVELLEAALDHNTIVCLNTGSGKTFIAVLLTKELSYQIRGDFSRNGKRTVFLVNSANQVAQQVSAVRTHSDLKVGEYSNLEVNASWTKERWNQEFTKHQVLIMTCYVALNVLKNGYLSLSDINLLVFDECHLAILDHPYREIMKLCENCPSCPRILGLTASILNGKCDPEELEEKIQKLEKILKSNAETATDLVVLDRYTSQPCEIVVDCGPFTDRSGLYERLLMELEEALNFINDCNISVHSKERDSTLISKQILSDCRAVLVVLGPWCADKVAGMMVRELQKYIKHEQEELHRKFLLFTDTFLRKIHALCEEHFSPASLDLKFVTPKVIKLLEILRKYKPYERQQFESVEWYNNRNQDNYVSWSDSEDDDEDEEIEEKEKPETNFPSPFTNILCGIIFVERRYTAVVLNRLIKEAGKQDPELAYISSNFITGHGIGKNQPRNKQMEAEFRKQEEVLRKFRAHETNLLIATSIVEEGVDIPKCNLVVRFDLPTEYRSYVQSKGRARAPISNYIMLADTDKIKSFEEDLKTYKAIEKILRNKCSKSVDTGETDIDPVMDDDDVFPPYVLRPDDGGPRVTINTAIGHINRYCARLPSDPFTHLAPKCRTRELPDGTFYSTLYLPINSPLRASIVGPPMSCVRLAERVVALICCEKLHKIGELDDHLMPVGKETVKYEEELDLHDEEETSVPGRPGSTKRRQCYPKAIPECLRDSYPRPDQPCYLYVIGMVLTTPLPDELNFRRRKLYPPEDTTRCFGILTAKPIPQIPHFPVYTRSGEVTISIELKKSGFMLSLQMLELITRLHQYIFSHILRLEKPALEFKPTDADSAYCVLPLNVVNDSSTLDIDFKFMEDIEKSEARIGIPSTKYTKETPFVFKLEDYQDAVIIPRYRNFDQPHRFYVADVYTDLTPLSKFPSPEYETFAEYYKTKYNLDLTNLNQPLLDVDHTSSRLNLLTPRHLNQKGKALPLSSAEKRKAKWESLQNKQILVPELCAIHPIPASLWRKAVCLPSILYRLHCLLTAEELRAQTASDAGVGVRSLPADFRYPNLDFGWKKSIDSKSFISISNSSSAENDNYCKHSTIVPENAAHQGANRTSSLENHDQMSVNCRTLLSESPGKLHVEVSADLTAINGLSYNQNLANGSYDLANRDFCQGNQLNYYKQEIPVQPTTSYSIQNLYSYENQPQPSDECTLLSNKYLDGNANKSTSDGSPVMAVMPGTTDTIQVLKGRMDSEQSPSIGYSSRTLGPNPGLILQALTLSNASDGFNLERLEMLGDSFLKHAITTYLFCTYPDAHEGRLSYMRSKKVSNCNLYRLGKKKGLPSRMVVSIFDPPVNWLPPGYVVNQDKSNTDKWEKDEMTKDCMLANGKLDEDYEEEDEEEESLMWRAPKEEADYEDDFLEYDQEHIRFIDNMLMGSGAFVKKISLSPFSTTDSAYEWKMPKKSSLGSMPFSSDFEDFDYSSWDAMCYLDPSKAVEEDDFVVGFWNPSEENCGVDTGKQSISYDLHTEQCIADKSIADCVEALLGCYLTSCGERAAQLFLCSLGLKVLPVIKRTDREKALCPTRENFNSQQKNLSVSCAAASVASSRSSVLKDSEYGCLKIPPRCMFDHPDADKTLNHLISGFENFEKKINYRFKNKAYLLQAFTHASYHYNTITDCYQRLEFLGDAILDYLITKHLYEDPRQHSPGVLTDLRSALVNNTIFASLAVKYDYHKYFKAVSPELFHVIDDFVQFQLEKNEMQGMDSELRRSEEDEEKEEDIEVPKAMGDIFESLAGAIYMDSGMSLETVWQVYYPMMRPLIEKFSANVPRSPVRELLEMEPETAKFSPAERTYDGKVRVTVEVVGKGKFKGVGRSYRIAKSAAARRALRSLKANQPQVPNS
Each line names hits and unclear results; the compound was inactive in the other large screens. The entries come from a sample that favours hits as a whole.

C=CCOc1ccc2[nH]c(C)c(C(=O)OCC)c2c1	none
Cc1cc(C)nc(N/C=C(\C#N)S(=O)(=O)Cc2ccco2)n1	none
O=c1nc(Nc2ccccc2)oc2ccccc12	Dicer inh 3.75
O=[N+]([O-])c1ccc(-n2ncc(-c3nnnn3-c3ccccc3)c2-c2ccccc2)cc1	none
O=C1/C(=C/c2ccco2)CC/C1=C\c1ccco1	Dicer inh 31.3
Cc1nn(C)c(C)c1CN(C)C(=O)c1cc2n(n1)C(C(F)(F)F)CC(c1ccc3c(c1)OCO3)N2 (configuration not stated)	none
CN(C)/C=C(\C#N)C(=O)Nc1ccc(F)c(F)c1	none
O=C1NC(=O)/C(=C/c2ccc(OS(=O)(=O)c3cc(Cl)cc(Cl)c3)cc2)N1	none
Cc1ccc(-c2c3c(nc4ncnn24)-c2ccccc2C3=O)cc1	none
CCCOC(=O)C1=C(C)NC2=C(C(=O)CC(c3cccs3)C2)C1c1coc2ccc(C)cc2c1=O (configuration not stated)	none
O=C(NNc1cc(Cl)ccc1Cl)C1CCCS1 (configuration not stated)	none
Cc1ccc(CN2C(=O)C(O)(CC(=O)c3cccs3)c3cc(Cl)ccc32)cc1 (configuration not stated)	none
Cc1ccc(C(=O)CC2(O)C(=O)N(CCc3ccccc3)c3ccc(Br)cc32)s1 (configuration not stated)	Dicer inh 4.9
Cc1cc(S(=O)(=O)NN(C)c2cccc(Cl)c2C#N)cc(C)c1F	none
Cn1c(=O)c2c(nc3n2CC(=O)N(CCc2ccccc2)C3)n(C)c1=O	none
CCOC(=O)C1=C(CC(=O)Nc2ccc(OC)cc2)C(=O)N(c2ccc(F)cc2)C1C (configuration not stated)	none
Cc1cc(F)ccc1S(=O)(=O)N(C(=O)C(C)C)c1ccc2oc(=O)sc2c1	Dicer inh 5
C#CCOC(=O)Nc1ccc(Oc2ccc(Cl)cc2)nc1	none
O=C(CSc1nnc2c(n1)[nH]c1ccccc12)Nc1ccc(Cl)cc1	none
O=C(CN1C(=O)CSC1=O)Nc1ccc(F)cc1	none
COc1ccc(OC)c(S(=O)(=O)c2ccc(Cl)cc2[N+](=O)[O-])c1	Dicer inh 4.2
Cn1nc(C(F)(F)F)c(-c2ccc(Br)cc2)c1NC(=O)Cc1ccccc1F	none
Fc1ccc(Nc2ncnc3nc[nH]c23)cc1F	none
COc1cc(/C=C2\CCc3cc(OC)ccc3C2=O)cc(OC)c1	none
CSc1nc(C=Nc2cccc(Cl)c2)c(O)n1Cc1cccc(Cl)c1	none
Cc1cc(=O)[nH]c(SCC(=O)C(C)(C)C)n1	none
CC1(C)CC(CCN)(Cc2ccccc2)CCO1 (configuration not stated)	none
Brc1cn[nH]c1/C=N/Nc1nc(-c2ccccc2)cs1	Dicer inh 3.2
CC1(C)OC(=O)C(=C2CCCCCN2)C(=O)O1	none
O=C(CSc1nc2sc3c(c2c(=O)[nH]1)CCCC3)NCCN1CCOCC1	Dicer inh 3.9
CNC(=O)NNc1ccc(-c2csnn2)cc1	none
CCn1c2ccccc2c2cc(CN3CCN(S(C)(=O)=O)CC3)ccc21	Dicer inh 5.4
COC(=O)C1=C(C)N=C2SCCC(=O)N2C1c1ccc(OC)c(OC)c1 (configuration not stated)	none
O=c1c2ccccc2oc2cc(O)ccc12	none
O=C(Nc1ccccc1)OC1c2cc(Cl)ccc2OC(=O)N1c1ccccc1 (configuration not stated)	none
CSc1nc2ccccc2c(=O)n1CC(=O)C(C)(C)C	none
COc1ccc(C2CC(=O)C3=C(C2)Nc2ccccc2NC3c2cc(F)ccc2F)cc1OC (configuration not stated)	none
Cc1oc(N)c(S(=O)(=O)/C(C#N)=C/c2cc(Cl)cc(Cl)c2)c1C	none
CSc1ccc(C2Nc3ccccc3-c3cc(C)nn32)cc1 (configuration not stated)	Dicer inh 4.75
O=C(CC1(O)C(=O)N(CCc2ccccc2)c2ccc(Br)cc21)c1ccco1 (configuration not stated)	none
O=C(Nc1ccccc1)c1cc2sccc2s1	none
Oc1ccc2ccccc2c1C1Nc2cccc3cccc1c23 (configuration not stated)	none
CC12CN3CC(C)(CN(C1)C3c1ccccc1Cl)C2 (configuration not stated)	none
Cn1c2c(c(=O)n(C)c1=O)CN(CCCC(=O)O)CN2	none
CC1(C)CC(=O)c2cnc(NCc3ccc(F)cc3)nc2C1	none
CCOC(=O)CSc1nnc(-c2ccc(C)cc2)o1	none
O=[N+]([O-])c1cccnc1Sc1nccc(-c2cccnc2)n1	none
COC(=O)C1=C(C)NC2=C(C(=O)CC(C)(C)C2)C1c1ccc(OC)c(Br)c1 (configuration not stated)	none
O=S(=O)(Nc1cccc2cccnc12)c1ccccc1	Dicer inh 7.7
O=C1CCC(=O)N1c1nc2n(n1)C(c1ccccc1)C=C(c1ccccc1)N2 (configuration not stated)	none
COc1ccc(C2C3=C(CC(C)(C)CC3=O)N=C3c4ccccc4C(=O)C32)cc1OC (configuration not stated)	none
Cc1ccc(C2CC(C(F)(F)F)n3ncc(C(=O)Nc4ccc5c(c4)OCO5)c3N2)cc1 (configuration not stated)	none
CC(C)(C)c1cc(NC(=O)Nc2ccc(Cl)cc2Cl)no1	none
COC(=O)/C(C#N)=C\c1cccc2ccccc12	none
CCOC(=O)/C(C#N)=C1/C(=O)Nc2ccc(Br)cc21	none
COc1cc(/C=N/N=C/c2ccccc2O)cc(OC)c1OC	Dicer inh 7.43
Cc1[nH]nc(N/N=C/c2ccccc2)c1C(=O)O	none
O=C(CSC1CC(=O)N(c2cccc(Cl)c2)C1=O)Nc1ccc(Br)cc1 (configuration not stated)	none
COC(=O)c1c(C)nc(C)c(C(=O)OC)c1-c1csc(S(=O)(=O)N2CCOCC2)c1	none
Cn1nc(C(F)(F)F)c(-c2ccc(Br)cc2)c1NC(=O)C(C)(C)C	none
CCOC(=O)C(=CNc1nc2ccc(OC)cc2s1)C(=O)OCC	none
CCc1ccc(S(=O)(=O)N2CCN(Cc3ccc4c(c3)OCO4)CC2)cc1	none
Fc1ccccc1-c1nn2c(Cc3ccccc3)nnc2s1	none
Clc1ccc(CN2CCCN(c3ncnc4scc(-c5ccccc5)c34)CC2)cc1Cl	none
CC(C)(C)OC(=O)N[C@@H](CCC(N)=O)C(=O)OCc1ccc(CC(=O)O)cc1	none
O=C(NCCNc1ncc(C(F)(F)F)cc1Cl)C(F)(F)Sc1ccccc1	Dicer inh 5
CCOC(=O)c1cnc(Nc2ccc(F)cc2)nc1C(F)(F)F	none
O=C(C1=NNCC1c1ccccc1)c1ccc2ccccc2c1 (configuration not stated)	Dicer inh 4.3
O=C(c1cccnc1)N1CCN(c2ccc3ccccc3n2)CC1	Dicer inh 4.24
O=C1C(=O)N(CCCn2ccnc2)C(c2ccccc2)/C1=C(\O)c1ccc(F)cc1 (configuration not stated)	none
Cn1cnc2cc(NCc3ccco3)ccc21	Dicer inh 4.9
ONC=Nc1ccccc1Sc1nc2c(Cl)cc(Cl)cc2s1	none
CC(C)Oc1ccc(C2CC(=O)N(c3ccc(C(=O)O)cc3)C2=O)cc1 (configuration not stated)	Dicer inh 4.8
CN1C(=O)C(O)(CC(=O)c2ccccc2)c2ccccc21 (configuration not stated)	none
COC(=O)c1sc(N2CCCCC2)c(C#N)c1N	Dicer inh 29
FC(F)(F)c1ccc(N2CCCN(C(=S)NC3CCCCCCC3)CC2)nc1	none
CN(NC(=O)c1ccccc1Cl)c1cccc(F)c1C#N	none
O=C1c2ccccc2C(=O)C1(c1ccccc1)[N+](=O)[O-]	Dicer inh 3.1
